Sfp PPTase inh: inhibitors of Bacillus subtilis Sfp phosphopantetheinyl transferase. Q9F4F7. Biochemical Sfp PPTase activity, qHTS. Potency, µM, for the others: largest response in the series, negative = inhibition, actives largely listed as inhibitors. 310,000 compounds, 3.5% hits;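 note: the enzyme is Sfp with the accession as filed and its product quenches rhodamine fluorescence; potency is the fitted concentration of half-maximal effect; 0% = enzyme reaction without inhibitor and -100% = no enzyme wells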
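After 15 min at room temperature with compound, 15 nM Sfp received 5 uM rhodamine-CoA plus 12.5 uM BHQ-2-ybbR (50 mM Hepes pH 7.6, 10 mM MgCl2). Rate came from the fluorescence difference over 30 min, ex 525/em 598 nm.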
Tau fibril ThT: blocks human tau fibril formation measured by thioflavin T; Potency, µM (titrated, usually from 57.4 µM), without a hit: at the top dose activity, negative = inhibition, hits mostly inhibitors; 270,000 compounds, 2.1% hits; P10636; recombinant tau K18 P301L, heparin-induced fibrillization, ThT fluorescence; note: potency is the fitted concentration of half-maximal effect; nearly all actives have a fitted effect of over 55% in size
Target sequence (P10636 561-689 P618L limits assumed): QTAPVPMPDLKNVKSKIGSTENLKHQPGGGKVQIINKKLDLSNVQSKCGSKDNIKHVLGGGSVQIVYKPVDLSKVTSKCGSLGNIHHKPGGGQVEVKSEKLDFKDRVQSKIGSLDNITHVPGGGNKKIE
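Tau K18 P301L fragment (15 uM unlabeled plus 0.24 uM Alexa 594-labeled) in 100 mM sodium acetate pH 7 with compound, fibrillization induced by 20 uM heparin for 6 hr at 37 C. Thioflavin T (30 uM) added, fluorescence read after 1 hr (ex 450, em 510 nm).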
Tau fluor cs: counter-screen for tau fibril formation inhibitors. tau K18 P301L Alexa594 fluorescence, heparin fibrillization. Potency, µM (titrated, usually from 57.7 µM), for inactives: at the top dose activity change, negative = decrease. 280,000 compounds, 0.93% hits. AID 1463; note: potency is the fitted concentration of half-maximal effect; nearly all actives have a fitted effect of over 55% in size
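Human tau K18 P301L (15 uM unlabeled, 0.24 uM Alexa 594-labeled) in 100 mM sodium acetate pH 7 with 20 uM heparin, 6 hr at 37 C. ThT 30 uM added, 1 hr ambient; Alexa 594 FP and total fluorescence read at 555/632 nm.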
G9a block: blocks human histone lysine methyltransferase G9a | 350,000 compounds, 8.8% hits | Potency, µM (doses to about 102 µM), without a hit: at the top dose activity, negative = inhibition, hits mostly inhibitors | AID 504332 | Q96KQ7 | G9a H3K9 monomethylation, AlphaScreen, 2 h; note: potency is the fitted concentration of half-maximal effect; nearly all actives have a fitted effect of over 75% in size
Target sequence (Q96KQ7 913-1193 limits assumed): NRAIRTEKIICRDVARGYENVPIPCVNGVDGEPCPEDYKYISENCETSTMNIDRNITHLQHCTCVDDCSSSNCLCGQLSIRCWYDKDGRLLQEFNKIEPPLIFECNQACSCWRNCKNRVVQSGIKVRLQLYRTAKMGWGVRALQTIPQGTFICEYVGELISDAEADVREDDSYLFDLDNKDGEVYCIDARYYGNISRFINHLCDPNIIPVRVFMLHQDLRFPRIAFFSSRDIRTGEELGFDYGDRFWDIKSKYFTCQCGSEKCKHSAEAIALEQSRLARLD
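AlphaScreen detection with an anti-monomethyl H3K9 antibody quantified product after a 2 h room-temperature reaction containing 500 nM biotinylated H3K9 peptide, 20 µM SAM and 20 nM enzyme, which had been preincubated 15 min with compound.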
Coupling enz: counter-screen for Giardia aldolase inhibitors: coupling enzyme system; coupling enzyme system counterscreen, AmpLite Red fluorescence; activity change, negative = inhibition, % at 58.2 µM, hits read low; 290,000 compounds, 0.67% hits; in the data active = activity change below about -30%
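First, compound is pin-transferred into glyceraldehyde-3-phosphate coupling-enzyme reagent at 57.5 uM final and held 10 min at RT. Next, substrate, coupling system and AmpLite Red are added. After 20 min RT, fluorescence (525/598 nm) is read.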
Tau FP inhib: blocks human tau fibril formation measured by polarization; Potency, µM (highest dose often 57.7 µM), for the others: top-dose activity, negative = inhibition, most hits filed as inhibitors; K18 P301L tau heparin fibrillization, Alexa594 FP, 6 h; 280,000 compounds, 0.39% hits; P10636; note: potency is the fitted concentration of half-maximal effect; nearly all actives have a fitted effect of over 55% in size
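Heparin (20 uM) drove fibril formation of recombinant tau K18 P301L, 15 uM unlabeled with 0.24 uM Alexa 594 label, for 6 hr at 37 C in 100 mM sodium acetate pH 7. Fluorescence polarization (555/632 nm) read 1 hr after 30 uM ThT.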
The depositor's hits bear a star; ? = inconclusive; . = no result given; [ ] = another dose, or the depositor's remark. Only some compounds are listed: those with a hit (about 11% of all), similar ones and a draw of the others. Unless noted, calls come from the whole dose curve; as a rule, active = well fitted curve in the direction sought with a large enough effect; inconclusive = small, poorly fitted or top-dose-only effect, or another doubt; inactive = no such curve, though single readings can be large; an effect the other way counts as inactive or inconclusive. Unless noted, % is set by controls: 0 for no effect and ±100 for the full control effect.

SMILES	Sfp PPTase inh	Tau fibril ThT	Tau fluor cs	G9a block	Coupling enz	Tau FP inhib
Cn1cnc(S(=O)(=O)N2CCCC(C(=O)Nc3cccc(C#N)c3)C2)c1 (centres undefined)	.	-5%	-4%	5%[59 µM]	.	1%
CN1CCN(c2ccc(S(=O)(=O)N3CCCCC3)cc2NC(=O)CCc2ccccc2)CC1	.	.	.	-13%[59 µM]	.	.
Cc1ccc(OCc2nnc(SCC(=O)Nc3ccccc3C(C)C)o2)cc1	.	-6%	-14%	12%[59 µM]	.	-4%
CN(CCCNC(=O)c1ccc(N2CCCC2=O)cc1)c1ccccc1	-25%	?	-19%	10µM*	1	10%
Cc1ccc(N=Nc2ccc(N)cc2C)c(S(N)(=O)=O)c1	?	14µM*	?	20µM*	2	15%
COc1ccccc1C1C2=C(N=c3s/c(=C/c4cccc(OCC(=O)O)c4)c(=O)n31)c1ccccc1CC2 (centres undefined)	79µM*	16µM*	?	14µM*	-3	?
COc1ccc(/C=C2/SC(=S)N(n3c(C)ccc3C)C2=O)cc1	-4%	7%	7%	16µM*	2	6%
NC(=Nc1ccc(Cl)cc1)c1ccccc1	21%	3%	3%	4%	-2	-1%
Cc1ccccc1NS(=O)(=O)c1cc2c3c(c1)C(C)C(=O)N3CCC2 (centres undefined)	16%	.	.	.	.	.
Cc1nn(CCC(=O)NNC(=S)Nc2ccccc2)c(C)c1Br	2%	-17%	-12%	13µM*	-1	4%
Cc1nc2c(C)cccc2c(SC(=N)N)c1CC=C(Cl)Cl	?	-13%	-9%	7.9µM*	3	-7%
O=C(CSc1cn[nH]n1)Nc1ccccc1C(F)(F)F	-18%	.	.	25µM*	2	.
COCCNCCCOc1ccc(C(C)(C)c2ccccc2)cc1	16µM*	-8%	-13%	10µM*	-3	-6%
O=C(N/N=C/c1cn(Cc2ccccc2)c2ccccc12)c1cc(O)cc(O)c1	-7%	.	.	79µM*	-1	.
COc1ccc2c(CNCc3cccs3)c(C(=O)O)n(Cc3ccc(F)cc3Cl)c2c1	.	-12%	-10%	-6%[59 µM]	.	5%
S=c1[nH]nc(-c2ccccc2)n1/N=C/c1ccc(Cl)cc1	2%	.	.	2.5µM*	5	.
CCn1c(=O)c2c3c(sc2n(C)c1=O)CCC3	3%	-7%	-5%	-26%	3	2%
COc1ccc(NC(=O)Cc2ccc(C)cc2)c([N+](=O)[O-])c1	2%	-12%	-18%	?	1	-6%
O=C1c2ccccc2-c2c1cccc2C(=O)N1CCCCC1	6%	-11%	-12%	14%[59 µM]	0	-3%
Cc1ccc(-c2nc(Nc3cccc(C)c3)sc2CC(=O)O)cc1	20µM*	?	-28%	.	-15	5%
Cc1ccc(NC(=O)Cn2c(=O)n(Cc3ccc(F)cc3)c(=O)c3cccnc32)cc1C	.	12%	5%	-2%[59 µM]	.	?
CCN(CC)CCn1c2c(c(SCC(=O)Nc3ccc(C(C)C)cc3)nc1=O)CCCC2	.	.	.	-24%	.	.
Cc1cccn2c(=O)c3cc(C(=O)NC(C)C)n(C)c3nc12	.	-5%	-2%	1%[59 µM]	.	-3%
O=C(Nc1nnc2n1CCS2)c1cc(C(F)(F)F)cc(C(F)(F)F)c1	.	1%	-9%	50%[59 µM]	.	-6%
Cc1ccc(C2/C(=C(/O)c3ccc4c(c3)CC(C)O4)C(=O)C(=O)N2CCCn2ccnc2)cc1 (centres undefined)	20%	.	.	45µM*	.	.
SMILES	Sfp PPTase inh	Tau fibril ThT	Tau fluor cs	G9a block	Coupling enz	Tau FP inhib
CN1CCCN(C(=O)c2ccc(Cl)c(S(=O)(=O)N(C)c3ccccc3)c2)CC1	9%	1%	-3%	50µM*	1	5%
CC1CCN=C(N)S1 (centres undefined)	.	-1%	1%	3.2µM*	.	8%
CSc1nc(C)cc(C)c1C#N	4%	-14%	-1%	57%	.	1%
O=c1[nH]nc(Sc2ncnc3sccc23)n1CCc1ccccc1	8%	-10%	-2%	40µM*	-2	7%
CCCOc1ccc(NC(=O)CC2C(=O)N(c3ccc(OC)cc3)C(=O)N2CCc2ccncc2)cc1 (centres undefined)	.	-7%	-24%	?	.	0%
CCN(CC)CCOC(=O)c1ccc(NC(=O)c2cc3c(s2)-c2ccccc2OC3)cc1	.	?	?	16%[59 µM]	.	?
O=C(O)c1ccc(-n2cccc2/C=C2/NC(=O)N(c3cccc(Cl)c3)C2=O)cc1	?	-15%	-14%	8.9µM*	2	2%
COc1cc(C(=O)NC(=S)Nc2ccc3c(c2)C(=O)N(C)C3=O)cc(OC)c1OC	-5%	?	-17%	45µM*	2	-1%
Cc1ccc(S(=O)(=O)Oc2ccccc2/C=N/NC(=O)c2c(Cl)cnn2C)cc1	5%	-11%	-20%	25%[59 µM]	-5	-4%
COC(=O)c1ccc(NC(=O)C2CCN(c3ncnc4c3nc3n4CCCCC3)CC2)cc1	.	3%	-14%	8%[59 µM]	.	-3%
CCOC(=O)c1c(NC(=O)CSc2ncccn2)sc2c1CC(C)(C)NC2(C)C	24%	.	.	-5%	.	.
Cc1csc2nc(CNS(=O)(=O)c3ccc4c(c3)OCCO4)cn12	14%	-1%	3%	?	1	0%
Cc1cc(C(=O)NCCN2C(=O)S/C(=C\c3cccs3)C2=O)ccc1[N+](=O)[O-]	35µM*	?	-26%	-13%[59 µM]	1	-13%
O=[N+]([O-])c1ccc(O)c(C=Nc2ccc3nc(-c4ccccc4)[nH]c3c2)c1	19%	?	-29%	7%[59 µM]	3	11%
COc1ccccc1N1CCN(S(=O)(=O)c2ccc3nc(-c4ccccc4)[nH]c3c2)CC1	29%	8%	?	?	1	22µM*
COc1cc(OC)cc(-c2n[nH]c(=S)n2-c2ccc3c(c2)OCO3)c1	?	-4%	-3%	1.8µM*	2	3%
O=C(Nc1ccc(-c2csc(-c3ccccc3)n2)cc1)c1ccccc1Cl	-1%	5%	0%	17%	.	-16%
O=C(O)C(Cc1ccccc1)N1C(=O)/C(=C/c2cccc3ccccc23)SC1=S (centres undefined)	-19%	20µM*	-16%	?	8	-6%

Bioassay records as filed in PubChem.
